Laboratory results as given in ChEMBL document CHEMBL5606460, “ASAP - DENV-2 NS2B-NS3 protease fluorescence single point” (2024).
About 110 (5.5%) of roughly 2,000 compounds showed an effect of 50% or more. This excerpt belongs to a sample that is enriched for strong results.

Target: Genome polyprotein (dengue virus type 2) (UniProt P29990)
[1] = Thailand/16681/1984, Concentration 25.0 uM, Number of replicates 1.0

SMILES: CNC(=O)c1cc(Cl)ccc1NS(=O)(=O)c1ccc(Oc2ccccc2Cl)cc1
- inhibition (Thailand/16681/1984, Concentration 49.5 uM, Number of replicates 2.0, Standard deviation 2.214504665393713 %): 57.1%
- inhibition (Thailand/16681/1984, Concentration 99.01 uM, Number of replicates 2.0, Standard deviation 0.44410505168195935 %): 89.7%
- inhibition (Thailand/16681/1984, Concentration 198.0 uM, Number of replicates 2.0, Standard deviation 0.048202507704939286 %): 89.7%

SMILES: CNC(=O)c1cc(Cl)ccc1NS(=O)(=O)c1ccc(NS(C)(=O)=O)cc1
- inhibition (Thailand/16681/1984, Concentration 49.5 uM, Number of replicates 2.0, Standard deviation 0.6295365180266114 %): 1.5%
- inhibition (Thailand/16681/1984, Concentration 99.01 uM, Number of replicates 2.0, Standard deviation 0.4200098669756753 %): 3.13%
- inhibition (Thailand/16681/1984, Concentration 198.0 uM, Number of replicates 2.0, Standard deviation 0.4807630318175827 %): 6.02%

SMILES: CNC(=O)c1cc(OC)ccc1NS(=O)(=O)c1ccc(Oc2ccccc2Cl)cc1
- inhibition (Thailand/16681/1984, Concentration 49.5 uM, Number of replicates 2.0, Standard deviation 1.018543331825067 %): 7.08%
- inhibition (Thailand/16681/1984, Concentration 99.01 uM, Number of replicates 2.0, Standard deviation 0.3266212172200244 %): 15.5%
- inhibition (Thailand/16681/1984, Concentration 198.0 uM, Number of replicates 2.0, Standard deviation 0.9287695329724984 %): 21.9%

SMILES: CNS(=O)(=O)c1ccc(Oc2ccccc2Cl)cc1
- inhibition (Thailand/16681/1984, Concentration 49.5 uM, Number of replicates 2.0, Standard deviation 2.6119045762628477 %): -1.72%
- inhibition (Thailand/16681/1984, Concentration 99.01 uM, Number of replicates 2.0, Standard deviation 1.5233102161282106 %): -0.429%
- inhibition (Thailand/16681/1984, Concentration 198.0 uM, Number of replicates 2.0, Standard deviation 1.4243001461587221 %): 1.7%

SMILES: Cc1cc(CO)c2cccc(Cc3ccccc3C(=O)N[C@@H](CCCN)C(=O)O)c2n1
- inhibition (Thailand/16681/1984, Concentration 49.95 uM, Number of replicates 2.0, Standard deviation 1.450239339781055 %): -9.67%
- inhibition (Thailand/16681/1984, Concentration 99.9 uM, Number of replicates 2.0, Standard deviation 1.946109361538337 %): 0.782%

SMILES: CCOC(=O)c1cc(CNCc2nnc3ccccn23)[nH]n1
- inhibition (Thailand/16681/1984, Concentration 49.5 uM, Number of replicates 2.0, Standard deviation 0.017813955579008514 %): 6.64%
- inhibition (Thailand/16681/1984, Concentration 99.01 uM, Number of replicates 2.0, Standard deviation 0.5926797733534107 %): 7.63%
- inhibition (Thailand/16681/1984, Concentration 198.0 uM, Number of replicates 2.0, Standard deviation 1.0587355780894199 %): 6.43%

SMILES: Cc1cc(CO)c2cccc(CC(=O)N[C@H](Cc3c[nH]cn3)C(=O)O)c2n1
- inhibition (Thailand/16681/1984, Concentration 49.95 uM, Number of replicates 2.0, Standard deviation 0.5871204354474296 %): 9.25%
- inhibition (Thailand/16681/1984, Concentration 99.9 uM, Number of replicates 2.0, Standard deviation 0.6044303147182479 %): 24.8%

SMILES: O=Cc1ccc(N2CCC(C(=O)N3CCN(Cc4ccc(Cl)nc4)CC3)CC2)cc1
- inhibition [1]: 10.1%

SMILES: C[C@H](NC(=O)C1CCN(c2ccc(C=O)cc2)CC1)c1cccc(C(F)(F)F)c1
- inhibition [1]: 11%

SMILES: O=Cc1ccc(N2CCC(C(=O)N[C@H]3C[C@@H]3c3ccc(F)c(F)c3)CC2)cc1
- inhibition [1]: 12.2%

SMILES: O=Cc1ccc(N2CCC(C(=O)NCc3ccccc3OC(F)(F)F)CC2)cc1
- inhibition [1]: 12.7%

SMILES: O=Cc1ccc(N2CCC(C(=O)Nc3ccc(Oc4ccc(Cl)cc4)cc3)CC2)cc1
- inhibition [1]: 3.01%

SMILES: O=C(c1cc2ccccc2[nH]1)N1CCC[C@H](c2c[nH]c3ncccc23)C1
- inhibition (Thailand/16681/1984, Concentration 49.5 uM, Number of replicates 2.0, Standard deviation 0.6846779142829902 %): 3.74%
- inhibition (Thailand/16681/1984, Concentration 99.01 uM, Number of replicates 2.0, Standard deviation 0.6286192340156203 %): 6.35%
- inhibition (Thailand/16681/1984, Concentration 198.0 uM, Number of replicates 2.0, Standard deviation 0.39513209958624096 %): 4.86%

SMILES: O=Cc1ccc(N2CCC(C(=O)N3CCO[C@@H](c4ccccc4)C3)CC2)cc1
- inhibition [1]: 8.68%

SMILES: Cc1cc(CO)c2cccc(Cc3cccc(C(=O)NCCN4CCOCC4)c3)c2n1
- inhibition (Thailand/16681/1984, Concentration 49.95 uM, Number of replicates 2.0, Standard deviation 1.1800261159088588 %): -8.12%
- inhibition (Thailand/16681/1984, Concentration 99.9 uM, Number of replicates 2.0, Standard deviation 0.7869239771342965 %): -3.46%

SMILES: O=C(NCC1(c2ccncc2F)CCC1)[C@@]1(c2ccc(F)cc2)CCCNC1
- inhibition (Thailand/16681/1984, Concentration 49.5 uM, Number of replicates 2.0, Standard deviation 0.9074685157350926 %): -2.89%
- inhibition (Thailand/16681/1984, Concentration 99.01 uM, Number of replicates 2.0, Standard deviation 1.7740222143666056 %): -1.32%
- inhibition (Thailand/16681/1984, Concentration 198.0 uM, Number of replicates 2.0, Standard deviation 1.670161679604597 %): -0.296%

SMILES: Cc1cc(CO)c2cccc(CC(=O)N[C@@H](CCC(N)=O)C(=O)O)c2n1
- inhibition (Thailand/16681/1984, Concentration 49.95 uM, Number of replicates 2.0, Standard deviation 0.1031646955614498 %): 95.6%
- inhibition (Thailand/16681/1984, Concentration 99.9 uM, Number of replicates 2.0, Standard deviation 0.012461980167701147 %): 98.7%

SMILES: Cc1cc(CO)c2cccc(Cc3cccc(C(=O)N[C@@H](CCC(N)=O)C(=O)O)c3)c2n1
- inhibition (Thailand/16681/1984, Concentration 49.95 uM, Number of replicates 2.0, Standard deviation 0.9076569964416333 %): 26.5%
- inhibition (Thailand/16681/1984, Concentration 99.9 uM, Number of replicates 2.0, Standard deviation 0.5346782919570826 %): 79%

SMILES: Cc1cc(CO)c2cccc(CC(=O)N[C@@H](C)C(N)=O)c2n1
- inhibition (Thailand/16681/1984, Concentration 49.95 uM, Number of replicates 2.0, Standard deviation 0.6764350022386235 %): -6.74%
- inhibition (Thailand/16681/1984, Concentration 99.9 uM, Number of replicates 2.0, Standard deviation 0.17585957987303982 %): -4.59%

SMILES: Cc1cc(CO)c2cccc(Cc3cccc(C(=O)N[C@@H](CCCN)C(=O)O)c3)c2n1
- inhibition (Thailand/16681/1984, Concentration 49.95 uM, Number of replicates 2.0, Standard deviation 0.7049975000059713 %): -1.78%
- inhibition (Thailand/16681/1984, Concentration 99.9 uM, Number of replicates 2.0, Standard deviation 0.2824297407941699 %): 11.7%

SMILES: Cc1cc(CO)c2cccc(Cc3cccc(C(=O)N[C@@H](CCN)C(=O)O)c3)c2n1
- inhibition (Thailand/16681/1984, Concentration 49.95 uM, Number of replicates 2.0, Standard deviation 0.6194784255105775 %): -9.07%
- inhibition (Thailand/16681/1984, Concentration 99.9 uM, Number of replicates 2.0, Standard deviation 14.524673907807347 %): 0.432%

SMILES: Cc1cc(CO)c2cccc(Cc3ccccc3C(=O)N[C@@H](CCC(N)=O)C(=O)O)c2n1
- inhibition (Thailand/16681/1984, Concentration 49.95 uM, Number of replicates 2.0, Standard deviation 0.9816783263695582 %): 12.6%
- inhibition (Thailand/16681/1984, Concentration 99.9 uM, Number of replicates 2.0, Standard deviation 0.9155644195718532 %): 39.4%
